NOMO-1 viab: STK33 inhibitor candidate reducing NOMO-1 cell viability; actives 7.5% (n = 37,000); NOMO-1 AML viability, CellTiter-Glo luminescence, 72 h; inhibition, % (no concentration beside the values); in the data active = inhibition above about 80%; inconclusive = no clear call, values can overlap the other calls
PD-1 reverse act: activators reversing PD-1 mediated T-cell inhibition. primary human CD4 T cells, PD-L1 beads, CellTiter-Glo 96 h. activation, % (no concentration beside the values). 29,000 tested, under 10 active; call rule not given here
STK33 inh: blocks human STK33 kinase activity | actives 0.44% (n = 27,000) | AID 2322 | ADP-Glo luminescence, MBP substrate | inhibition, % at 12.5 µM; in the data active = inhibition above about 20%; inconclusive = no clear call, values can overlap the other calls
Target sequence (Q9BYT3 whole entry, looked up): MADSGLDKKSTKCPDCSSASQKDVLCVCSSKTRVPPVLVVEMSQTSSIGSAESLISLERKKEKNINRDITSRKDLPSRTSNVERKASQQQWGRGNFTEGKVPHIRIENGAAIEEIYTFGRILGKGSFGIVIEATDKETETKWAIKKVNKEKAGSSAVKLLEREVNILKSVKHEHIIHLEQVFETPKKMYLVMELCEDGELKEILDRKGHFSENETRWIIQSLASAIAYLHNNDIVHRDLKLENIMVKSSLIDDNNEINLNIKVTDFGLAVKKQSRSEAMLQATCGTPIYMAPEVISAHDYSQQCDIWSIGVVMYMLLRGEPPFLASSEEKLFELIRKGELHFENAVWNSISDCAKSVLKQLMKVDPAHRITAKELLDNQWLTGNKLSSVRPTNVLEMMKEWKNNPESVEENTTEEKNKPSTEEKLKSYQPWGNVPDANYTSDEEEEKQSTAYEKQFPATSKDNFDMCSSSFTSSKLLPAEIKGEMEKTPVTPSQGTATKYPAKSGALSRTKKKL
Large screens that a line does not name were inactive. The sample as a whole holds a higher share of hits than the screen did.

Cc1c(NC(=O)C(C)(C)C)c(=O)n(-c2ccccc2)n1C	none (no result: STK33 inh)
Cc1ccc(C)c(N(CC(=O)Nc2ccc(Br)c(Cl)c2)S(C)(=O)=O)c1	none
NC(=O)CSc1nnc(-c2ccccc2O)n1-c1ccccc1	none (no result: PD-1 reverse act)
Cc1cccc(NC(=O)CNS(=O)(=O)c2ccc(Br)cc2)c1	none (no result: PD-1 reverse act)
C=CCNC(=O)[C@@H]1[C@H]2C(=O)O[C@H](c3ccccc3)[C@H](c3ccccc3)N2[C@H](c2ccc(O)cc2)[C@@]12C(=O)Nc1ccccc12	none (no result: NOMO-1 viab, PD-1 reverse act)
Cc1ccc(S(=O)(=O)Nc2ccc3c(c2)CC(=O)N([C@H](C)CO)C[C@H](C)[C@H](CN(C)Cc2ccc(C(F)(F)F)cc2)O3)cc1	NOMO-1 viab 104
COc1ccc(OC)c(NC(=O)C2=C(C)NC(=O)NC2c2ccc(OC)cc2OC)c1 (stereo unspecified)	none
CCOC(=O)c1c(NC(=O)CSc2nc3ccccc3c(=O)[nH]2)sc2c1CCCC2	NOMO-1 viab 107
C[C@@H]1CN([C@H](C)CO)C(=O)c2cccc(NC(=O)NC3CCCCC3)c2O[C@H]1CN(C)Cc1ccc(C(=O)O)cc1	none (no result: STK33 inh)
O=C(O)CCCc1cc2cc(Br)ccc2o1	none (no result: STK33 inh)
O=C(COc1ccc(Cl)cc1Cl)Nc1ccccc1[N+](=O)[O-]	none (no result: NOMO-1 viab, PD-1 reverse act)
O=C(O)c1ccc(NS(=O)(=O)c2cc3c4c(cccc4c2)C(=O)NC3=O)cc1	NOMO-1 viab 140 (no result: STK33 inh)
COc1ccccc1NC(=O)CCCC(=O)O	none (no result: NOMO-1 viab, PD-1 reverse act)
Cc1ccc(S(=O)(=O)Nc2ccc3c(c2)C(=O)N([C@H](C)CO)C[C@@H](C)[C@H](CN(C)Cc2ccc(Cl)c(Cl)c2)O3)cc1	NOMO-1 viab 104 (no result: STK33 inh)
CS/C(Nc1cccc(Cl)c1Cl)=C(/C#N)C(=O)c1cccs1	NOMO-1 viab 94 (no result: STK33 inh)
CC(C)(C)c1ccc(OCC(=O)Nc2cccnc2)c(Br)c1	none (no result: PD-1 reverse act)
C[C@@H]1CN([C@@H](C)CO)C(=O)c2cccc(NC(=O)c3nc4ccccc4s3)c2O[C@@H]1CN(C)Cc1ccc(C(=O)Nc2ccccc2N)cc1	NOMO-1 viab 127 (no result: STK33 inh)
C[C@H]1CN([C@@H](C)CO)C(=O)Cc2cc(NC(=O)Nc3ccc(C(F)(F)F)cc3)ccc2O[C@@H]1CN(C)Cc1ccc(Cl)c(Cl)c1	none (no result: PD-1 reverse act)
CC1CC(=O)C2=C(C1)C(Cl)C(O)C1(O)C2C(=O)c2cccc(O)c2C1O (stereo unspecified)	NOMO-1 viab 101
C[C@@H]1CN([C@H](C)CO)C(=O)c2cc(NS(=O)(=O)c3ccc(Cl)cc3)ccc2O[C@H]1CN(C)Cc1ccc(Oc2ccccc2)cc1	none (no result: STK33 inh)
Cc1nc(SC2CCCCN(C(=O)c3ccc(Cl)cc3)C2=O)c2c3c(sc2n1)CCCC3 (stereo unspecified)	NOMO-1 viab 93 (no result: STK33 inh)
Cn1c(=O)c2c(ncn2CCCN)n(C)c1=O	none (no result: PD-1 reverse act)
O=C(c1ccccc1NS(=O)(=O)c1ccccc1[N+](=O)[O-])N1CCOCC1	none
Oc1c(C(c2ccncc2)N2CCCC2)ccc2cccnc12 (stereo unspecified)	NOMO-1 viab 143 (no result: STK33 inh)
Cc1cc(=O)[nH]c(SCC(=O)c2cc(C(C)(C)C)c(O)c(C(C)(C)C)c2)n1	none (no result: PD-1 reverse act)
CC(C)=CCc1c2c(c3occ(-c4ccc(O)cc4)c(=O)c3c1O)C=CC(C)(C)O2	NOMO-1 viab 107 (no result: PD-1 reverse act)
O=C(CCCN1C(=O)c2ccccc2C1=O)Nc1ccc(Cl)cc1	none (no result: PD-1 reverse act)
CC1=CC(C)(C)N2C(=O)C(=O)c3cc(OC(=O)CN4C(=O)c5ccccc5C4=O)cc1c32	NOMO-1 viab 115
C[C@H]1CN([C@@H](C)CO)C(=O)Cc2cc(N(C)C)ccc2O[C@H]1CN(C)Cc1ccc(Oc2ccccc2)cc1	none
COc1cc(S(=O)(=O)n2cnc3ccccc32)c(OC)cc1Cl	NOMO-1 viab 84 (no result: PD-1 reverse act)
